# Source: PubChem BioAssay (Tox21)
# Values without a mark were called inactive. The call rests on the fitted dose curve; in most records, active means well fitted activation curve with a large enough effect in the repeat runs; inconclusive means weak or mixed curves; inactive means flat fitted curve, though single readings scatter.
# Assay: Caspase-3/7 induction in CHO-K1 cells by small molecules, qHTS assay (AID 1346980); further: nearly all actives have a fitted effect of over 15% in size
# Details: CHO-K1 caspase-3/7 induction, Caspase-Glo luminescence, 17 h; series mostly up to 92.4 µM; caspase-3/7 activation: at the top concentration
# Excerpt: National Center for Advancing Translational Sciences [NCATS]
# NIH Chemical Genomics Center [NCGC]
# U.S. Environmental Protection Agency [EPA]
# National Institutes of Environmental Health Sciences [NIEHS]
# National Toxicology Program [NTP]
# Apoptosis is a process of programmed cell death and plays a central role in the development of multicellular organisms. It is a highly regulated process and induces cell death by activating caspases, which are the members of cysteine aspartic acid-specific protease (caspase) family. Caspases involved in apoptosis are classified by their mechanism of action as initiator caspases (caspase-2, -8, -9 and -10) and executioner caspases (caspase-3, -6, and -7). Inhibition of apoptosis results in number of cancers, autoimmune diseases, inflammatory diseases and viral infection. To identify small molecule compounds that induce apoptosis, a homogeneous, luminescent Caspase-Glo 3/7 assay was used. Wild type CHO-K1 cells were used to screen Tox21 libraries for identifying caspase-3/7 activity inducers.
# CHO-K1 cells were dispensed at 1,500 per well in 5uL of culture medium into white solid bottom 1536-well plates (Corning Life Sciences, Corning, NY) using a Multidrop Combi (Thermo Scientific, Waltham, MA) dispenser. The assay plates were incubated at 37 C and 5% CO2 for 5hr, and then 23nL of compounds dissolved in DMSO and positive control were transferred using a Pintool station (Wako, San Diego, CA). The assay plates were incubated at 37C and 5% CO2 for 17hr. For caspase-3/7 activity read, 4uL of Caspase-Glo 3/7 reagent (Promega Corporation, Madison, WI) was added to each well of the assay plates using Flying Reagent Dispenser (FRD, Aurora Discovery, San Diego, CA) and incubated the assay plates at room temperature for 30min. The luminescence signal was quantified using a ViewLux plate reader (Perkin Elmer, Shelton, CT).
# On the % scale 0 is the no-effect control and ±100 the full control effect.
row,Compound,caspase-3/7 activation
1,O=C1Nc2ccc([N+](=O)[O-])cc2C1=O,0.571%
2,CC(C)NCC(O)COc1ccc(CCOCC2CC2)cc1 (stereo not given),-0.689% [at 42.5 µM]
3,Cc1c(-c2ccccc2)oc2c(C(=O)OCCN3CCCCC3)cccc2c1=O,-1.15% [at 42.5 µM]
4,FC(F)(F)C(Cl)(Cl)Cl,-1.08%
5,C1CSCCS1,-0.0059%
6,Clc1cccc(-c2cc(Cl)cc(Cl)c2)c1,2.97%
7,Nc1ccc(Oc2ccc(N)c(N)c2)cc1,-1.19%
8,CC(C)(C)c1cccc(O)c1,1.98%
9,OCc1ccccc1O,0.283% [at 42.5 µM]
10,Cc1c(C(=O)NCCO)[n+](=O)c2ccccc2n1[O-],0.377% [at 42.5 µM]
11,CC(=O)O[C@H]1CC[C@@]2(C)C(=CC[C@@H]3[C@@H]2CC[C@]2(C)C(C(C)=O)=CC[C@@H]32)C1,1.36% [at 42.5 µM]
12,Cc1ccsc1C(=CCCN1CCC[C@@H](C(=O)O)C1)c1sccc1C,1.53% [at 42.5 µM]
13,Cc1nc(N)nc(N)c1-c1ccc(Cl)c(Cl)c1,0.902% [at 42.5 µM]
14,COc1ccc(S(=O)(=O)Nc2nnc(CC(C)C)s2)cc1,0.24% [at 42.5 µM]
15,CC[C@H]1CC[C@H](NCc2cc3c(cc2OC)[C@H]2C[C@H]2C(=O)N3C)[C@H](c2ccccc2)N1,0.0691%
16,COc1cc2c(cc1N)oc1ccccc12,-3.49%
17,Cc1cccc(C)c1NC(=O)CN1CCCCCC1,-0.675% [at 42.5 µM]
18,C=CC(C)(O)CC/C=C(\C)CCC=C(C)C (stereo not given),3.07%
19,O=C1C=CC(=O)O1,-0.334%
20,O=C1CCC(C2CCCCC2)CC1,-1.23%

row,Compound,caspase-3/7 activation
1,CN(C)CCOc1ccccc1Cc1ccccc1,-0.436% [at 42.5 µM]
2,OCc1c2ccccc2cc2ccccc12,-1.84%
3,CCN(CCCc1ccccc1)CCCc1ccccc1,0.519% [at 42.5 µM]
4,CO[C@@]1(NC(=O)CSCC#N)C(=O)N2C(C(=O)O)=C(CSc3nnnn3C)CS[C@@H]21,-0.0444% [at 42.5 µM]
5,CCN(O)CC,1.29%
6,Cc1ccc(C(C)C)cc1O,0.263%
7,Cc1onc(-c2ccccc2)c1C(=O)Cl,0.0592% [at 42.5 µM]
8,CCCS(=O)c1ccc2nc(NC(=O)OC)[nH]c2c1 (stereo not given),-4.17% [at 42.5 µM]
9,O=S(=O)(O)C(F)(F)F,2.13%
10,CC1(C)O[C@@H]2C[C@H]3[C@@H]4CCC5=CC(=O)CC[C@]5(C)[C@@]4(F)[C@@H](O)C[C@]3(C)[C@]2(C(=O)CCl)O1,1.13% [at 42.5 µM]
11,CN(C)C(=O)NC1(c2ccccc2)CCN(CCC[C@]2(c3ccc(Cl)c(Cl)c3)CCCN(C(=O)c3ccccc3)C2)CC1,-0.059% [at 19 µM]
12,CCCC1CCC(=O)O1 (stereo not given),0.0113%
13,FC(F)(F)c1ccccc1,1.43%
14,CCCN(CCC)C(=O)C(CCC(=O)O)NC(=O)c1ccccc1 (stereo not given),0.166% [at 42.5 µM]
15,CCCCN1C[C@H](O)[C@@H](O)[C@H](O)[C@H]1CO,-0.308% [at 42.5 µM]
16,NNS(=O)(=O)c1ccc(Oc2ccc(S(=O)(=O)NN)cc2)cc1,-1.14%
17,CN1CCN(c2c(F)cc3c(=O)c(C(=O)O)cn4c3c2SCC4)CC1,-0.712% [at 42.5 µM]
18,CC(=O)Nc1ccc(C)c(Cl)c1,-0.355%
19,O=C(O)c1ccccc1Nc1cc(Cl)ccc1C(=O)O,1.36% [at 19 µM]
20,O=C(CC(=O)C(F)(F)F)c1ccccc1,-3.05%
